# Compound activity from PubChem.
# The list is not random: actives were taken first. Their share in the collection is about 1.2%.
# GALR2 blocker: GALR2 antagonists in receptor-expressing cells, primary screen | Galanin receptor type 2 (Homo sapiens), O43603 | inhibition, % at 4 µM | hit rate 0.39% among 140,000 | antagonist mode; in the data active = inhibition above about 27%;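 also: cells stimulated with galanin 1-16 at roughly its EC80; 0% = agonist challenge control and 100% = basal control without agonist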
# GALR2 agonist: GALR2 receptor agonists, primary screen, cell-based; Galanin receptor type 2 (Homo sapiens), O43603; GALR2-expressing cells, agonist activation read-out; activation, % (test concentration not listed); hit rate 0.48% among 140,000; AID 803, 2007; in the data active = activation above about 5%, passing the limit was not always enough;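 also: 0% = vehicle buffer wells and 100% = reference agonist at full effect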
# S1P2 blocker: human S1P2 receptor antagonists, primary screen, cell-based; hit rate 0.21% among 97,000; inhibition, % at 5 µM; cell-based S1P2 antagonist assay, inhibition at 5 uM; AID 736, 2007; in the data active = inhibition above about 45%;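 also: CRE beta-lactamase reporter cells expressing human S1P2 stimulated with S1P; 0% = agonist at EC80 alone and 100% = agonist plus reference antagonist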
# Target sequence (O95136 whole entry, looked up): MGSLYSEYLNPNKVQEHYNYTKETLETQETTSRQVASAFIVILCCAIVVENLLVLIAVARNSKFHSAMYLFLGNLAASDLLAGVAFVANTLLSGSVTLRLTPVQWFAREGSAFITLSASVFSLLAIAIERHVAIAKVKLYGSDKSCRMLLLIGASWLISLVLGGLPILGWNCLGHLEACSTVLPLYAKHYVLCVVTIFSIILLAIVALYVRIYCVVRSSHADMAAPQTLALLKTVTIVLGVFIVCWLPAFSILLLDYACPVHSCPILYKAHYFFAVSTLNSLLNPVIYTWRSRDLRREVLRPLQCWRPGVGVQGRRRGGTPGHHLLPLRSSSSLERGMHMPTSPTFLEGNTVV
# S1P2 agonist: S1P2 receptor agonists, primary screen, cell-based; Sphingosine 1-phosphate receptor 2 (Homo sapiens), O95136; S1P2-expressing cell line, agonist reporter read-out; activation, % at 4.5 µM; hit rate 0.46% among 97,000; AID 729, 2007; in the data active = activation above about 16%;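 also: 0% = vehicle low control and 100% = maximal reference agonist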
# * = called active by the depositor; / = not tested or not shown.
SMILES,GALR2 blocker,GALR2 agonist,S1P2 blocker,S1P2 agonist
CCCc1nc2ccccc2c(C(=O)OCC(=O)Nc2cccc(S(=O)(=O)N3CCOCC3)c2)c1CC,9.3,-1.0,-9.8,19.2*
CC(C)CNS(=O)(=O)c1ccc(CCC(=O)Nc2ccc3c(c2)OCCO3)cc1,12.9,-3.1,12.6,-3.6
CN1C(=O)c2ccccc2C(C(=O)O)C1c1cn(C)c2ccccc12 (configuration not stated),3.5,-1.0,8.0,-5.5
O=C(Cc1ccccc1)NC(=S)Nc1cccc(C(F)(F)F)c1,-13.6,1.4,8.2,-2.1
Cc1ccc2c(c1)N(Cc1ccncc1)C(=O)C(C)O2 (configuration not stated),-2.6,-2.4,-22.4,-2.5
CC1(C)CC(=O)C(C=Nc2ccc3cn[nH]c3c2)=C(O)C1,31.4*,-0.4,-5.7,-1.5
CCN(CC)c1ccc(-c2nn3c(-c4ccccc4OC)nnc3s2)cc1,11.3,6.8*,2.6,3.6
COc1cccc(C2C3=C(CCCC3=O)Nc3nc(-c4cc(OC)c(OC)c(OC)c4)nn32)c1 (configuration not stated),2.0,1.4,-25.7,17.5*
Cc1ccccc1-n1c(SCc2cc(=O)n3ccccc3n2)nc2[nH]ncc2c1=O,2.1,0.1,-44.7,24.1*
CC(C)c1ccc(Nc2cnn(C34CC5CC(CC(CC(=O)O)(C5)C3)C4)c(=O)c2Cl)cc1,-9.5,-2.3,-3.9,-7.0
c1csc(C2=Nn3c(nnc3-c3ccncc3)SC2)c1,18.2,-2.1,49.0*,-9.6
O=C(CCc1ccccc1)NNC(=S)NC(=O)c1ccccc1,-0.9,-1.9,-1.4,-8.5
COc1ccccc1NS(=O)(=O)c1cc([N+](=O)[O-])ccc1N/N=C/c1c[nH]c2ccccc12,6.5,-3.2,62.5*,-15.4
Cn1c(SC2=CS(=O)(=O)c3ccccc32)nc2ccccc21,23.5,-0.9,61.9*,-8.4
CCCCS(=O)(=O)/C=C\C=C/S(=O)(=O)CCCC,104.4*,-3.8,97.1*,-6.5
COc1cccc(-n2c(SCC(=O)N3CCCC3)nc3c([nH]c4ccccc43)c2=O)c1,3.6,-1.1,17.6,-0.6
CC(C)c1nc2sc3c(NCc4ccco4)ncnc3c2c2c1COC(C)(C)C2,-10.5,-1.2,-33.6,19.6*
N#CCCCSc1nnnn1-c1cccc(Cl)c1,-7.3,-4.5,-8.8,-1.7
COc1cccc(Oc2nnnn2-c2ccccc2)c1,0.2,-1.8,-17.9,-2.4
Cc1cc(C)cc(-n2nnc(C(=O)NCc3ccccc3Cl)c2N)c1,-1.1,0.7,-10.3,7.2
CCOC(=O)C1=C(O)/C(=C/c2cc(OC)c(O)c(OC)c2)SC1=Nc1ccc(OC)cc1,5.9,7.3*,/,/
CCc1cc2c(CN3CCN(CC)CC3)cc(=O)oc2cc1O,2.5,4.9*,12.9,3.9
Cc1ccc2nc(/C(C#N)=C\c3cc(C)n(-c4cccc([N+](=O)[O-])c4)c3C)[nH]c2c1,-2.9,2.3,-40.0,16.9*
Cc1cc(C)cc(Oc2nc(C(F)(F)F)nc3ccccc23)c1,-3.5,-1.7,-33.5,17.9*
CCOc1ccc(N2C(=O)c3cccnc3C2Nc2ccc(C)cc2)cc1 (configuration not stated),-9.9,-2.0,4.2,-7.3
SMILES,GALR2 blocker,GALR2 agonist,S1P2 blocker,S1P2 agonist
S=C(NCc1ccccn1)Nc1ccc(Cl)c(Cl)c1,0.8,-1.6,46.6*,-5.2
CC1=C(C(=O)N2CCCCC2)C(c2cccs2)C2=C(CCCC2=O)N1 (configuration not stated),14.3,-1.3,-8.2,-2.8
COc1cc(/C=C(\C#N)c2nc3ccc(C)cc3[nH]2)c([N+](=O)[O-])cc1OC,8.0,-2.0,-3.1,18.3*
O=C(N/N=C\c1cc(Br)ccc1O)c1ccc(S(=O)(=O)N2CCCCC2)cc1,21.7,6.1*,/,/
CCOC(=O)N1CCN(c2nc3ccccc3nc2C(C#N)C(=O)NCCc2ccccc2)CC1 (configuration not stated),-7.8,-1.8,5.5,-1.0
CCN(CC)c1ncnc2c1ncn2Cc1c(Cl)cccc1Cl,-1.9,1.1,-74.7,18.6*
CC(C)c1nc2sc3c(NCc4ccccc4)ncnc3c2c2c1COC(C)(C)C2,-8.5,1.2,-47.6,-6.1
O=C(NCCCCNC(=O)c1ccco1)c1ccco1,1.7,-1.5,5.7,-6.7
CN(C)S(=O)(=O)c1cccc(-c2nn(-c3ccccc3)cc2/C=C(\C#N)c2nc3ccccc3[nH]2)c1,-6.8,7.3*,/,/
O=C(c1ccccc1)N1CCN(C(=S)NCc2ccc3c(c2)OCO3)CC1,-20.4,-2.1,/,/
CCOC(=O)c1nn(-c2ccc(C)cc2)cc1C(=O)c1ccccc1,-2.0,-0.9,-18.1,-0.9
CCCCNc1cc(C)nc(NCc2ccccc2)n1,24.4,-0.9,56.8*,-4.2
O=S(=O)(Cc1ccc(Cl)cc1)NCC1CCCO1 (configuration not stated),-5.9,1.0,-22.4,62.6*
O=C(O)CCC(=O)N1CCN(c2nc(-c3ccccc3Cl)c3cc(Br)ccc3n2)CC1,8.6,9.6,-14.9,16.4*
CN1CCN(C(=S)SCC(=O)Nc2nc(-c3ccccc3)c(-c3ccccc3)o2)CC1,-6.8,-2.3,/,/
CC(=O)N1CCN(C(=S)NC(=O)c2ccc(S(=O)(=O)N3CCOCC3)cc2)CC1,4.5,-3.1,/,/
CC1(C)CC(=O)C(C=Nc2ccc(O)cc2)=C(O)C1,-0.1,-0.8,10.2,-10.6
COC1(OC)N=C(NC(=O)Nc2ccccc2)C2(C#N)C(c3ccccc3)C12C#N (configuration not stated),2.6,-1.4,14.8,-2.3
N#Cc1ccc(N2Cc3ccccc3C2=NC(=O)c2cccnc2Cl)cc1,-2.9,1.2,/,/
Cc1cccc(C(=O)NC2CC3CCCC(C2)N3C(=O)NC2CCCCC2)c1 (configuration not stated),6.0,-2.4,-7.8,66.1*
COc1ccc(OC)c(NC(=O)CN2C(=O)NC3(CCOc4ccccc43)C2=O)c1 (configuration not stated),-9.9,-0.7,-4.1,-7.9
Cc1cc(C)c(S(=O)(=O)Nc2ccc(O)cc2)cc1C,-1.1,-0.5,-6.6,65.2*
Cn1cc(Cl)c(C(=O)OCC(=O)Nc2nc(-c3ccc(Br)cc3)cs2)n1,-6.1,-1.4,-5.5,-4.5
CCCN1CCC(NC(=O)Nc2ccc(OC)c(OC)c2)CC1,-10.4,0.2,-2.4,35.0*
CCOC(=O)c1cnc(-n2nc(C)cc2C)nc1NC1CCCCC1,-0.1,0.1,90.7*,-11.2
SMILES,GALR2 blocker,GALR2 agonist,S1P2 blocker,S1P2 agonist
Cc1ccc(OCCNC(=O)c2ccco2)cc1C,1.8,-1.8,18.4,50.3*
N=c1c2c(-c3ccccc3)c(-c3ccccc3)n(Cc3ccco3)c2ncn1Cc1ccco1,-1.6,5.2*,/,/
CCCn1c(SCC(=O)NCCc2ccccc2)nnc1-c1cccnc1,-5.3,-2.2,23.1,-6.3
COc1cc2c(cc1OC)C1=C(C#N)CC/C(=N\S(=O)(=O)c3ccccc3)N1CC2,-4.0,-0.7,-51.1,49.2*
Cn1c(=N)c(S(=O)(=O)c2ccccc2)cc2c(=O)n3ccccc3nc21,-9.1,2.6,-57.0,21.5*
C[N+]1=C(/C=C/Nc2ccccc2Cl)C(C)(C)c2ccccc21,4.0,-0.4,/,/
